{"source": "PubChem BioAssay AID434926", "about": "(Sanford-Burnham Center for Chemical Genomics, 2010)", "note": "The list shows a part of the results. The source made the active and inactive calls.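 How the source made its calls: active means at least twofold enzyme activation in any of six single-dose repeats, which the averaged readout prints as negative percent; inactive means the rest.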"}
{"target": "Intestinal-type alkaline phosphatase (Homo sapiens) (UniProt P09923)", "sequence (P09923 whole entry, looked up)": "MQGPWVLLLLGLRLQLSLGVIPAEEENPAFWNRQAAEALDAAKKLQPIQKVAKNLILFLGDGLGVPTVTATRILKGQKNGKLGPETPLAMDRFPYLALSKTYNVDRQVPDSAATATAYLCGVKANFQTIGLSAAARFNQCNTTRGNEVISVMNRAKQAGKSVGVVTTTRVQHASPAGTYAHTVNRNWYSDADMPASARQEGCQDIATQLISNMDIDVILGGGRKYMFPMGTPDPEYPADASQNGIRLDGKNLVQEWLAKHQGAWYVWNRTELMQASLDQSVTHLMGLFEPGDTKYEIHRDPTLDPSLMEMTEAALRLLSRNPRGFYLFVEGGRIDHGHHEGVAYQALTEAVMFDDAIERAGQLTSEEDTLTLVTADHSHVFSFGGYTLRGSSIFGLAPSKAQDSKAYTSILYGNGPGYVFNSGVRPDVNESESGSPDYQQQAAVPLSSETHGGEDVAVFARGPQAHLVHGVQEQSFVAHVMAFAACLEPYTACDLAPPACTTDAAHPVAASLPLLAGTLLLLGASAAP", "assay": "human IAP activators, confirmation, biochemical, luminescence, single concentration, uHTS hits (AID 434926)", "conditions": "purified IAP, CDP-Star luminescence, 30 min; at 8.3 µM; stronger effect = lower value"}
{"smiles": "CC(=O)c1ccc(NC(=O)C2CCCN2S(=O)(=O)c2cccs2)cc1", "note": "(centres undefined)", "activation (%Activity, negative = activation)": "-85.1% (active)"}
{"smiles": "O=c1c(/C=N/O)coc2ccc(Cl)cc12", "activation (%Activity, negative = activation)": "-11.6% (inactive)"}
{"smiles": "CCOC(=O)c1cn[nH]c1NC(=S)Nc1ccccc1", "activation (%Activity, negative = activation)": "-69.2% (inactive)"}
{"smiles": "COc1cc(/C=C2/SC(=S)N(Cc3ccccc3)C2=O)cc(OC)c1O", "activation (%Activity, negative = activation)": "3.41% (inactive)"}
{"smiles": "Cc1cccc(NS(=O)(=O)c2cccc(C(=O)NNC(=O)c3ccccc3O)c2)c1", "activation (%Activity, negative = activation)": "29.2% (inactive)"}
{"smiles": "COc1cc(NC(=O)NCC2CCN(Cc3ccc(C)cc3)CC2)cc(OC)c1OC", "activation (%Activity, negative = activation)": "-1.35% (inactive)"}
{"smiles": "Cc1ccc(NC(=O)c2cc(-c3ccccc3O)n[nH]2)cc1C", "activation (%Activity, negative = activation)": "-1.54% (inactive)"}
{"smiles": "Cn1c(=O)c2c(nc(N/N=C/c3cccs3)n2Cc2ccc(Br)cc2)n(C)c1=O", "activation (%Activity, negative = activation)": "-8.19% (inactive)"}
{"smiles": "Cc1cc(C(=O)NC2CC(C)(C)Cc3c2cnn3-c2ccccc2)n[nH]1", "note": "(centres undefined)", "activation (%Activity, negative = activation)": "62.1% (inactive)"}
{"smiles": "N#C/C(=C\\c1ccc(O)c(O)c1)C(=O)NCc1ccccc1", "activation (%Activity, negative = activation)": "-0.121% (inactive)"}
{"smiles": "c1ccc(CSCCc2ccncc2)cc1", "activation (%Activity, negative = activation)": "-33.2% (active)"}
{"smiles": "COc1ccc(C2=Nc3cc(C)ccc3OC2)cc1", "activation (%Activity, negative = activation)": "58.3% (inactive)"}
{"smiles": "OCCCN1c2ccccc2Nc2nnc(-c3ccccc3)cc21", "activation (%Activity, negative = activation)": "-25.8% (inactive)"}
{"smiles": "Cc1c(C=O)c2ccccn2c1C(=O)c1ccncc1", "activation (%Activity, negative = activation)": "5.63% (inactive)"}
{"smiles": "CCCOCC(O)CC(CC)C(=O)NNC(=S)Nc1ccccc1", "note": "(centres undefined)", "activation (%Activity, negative = activation)": "-138% (active)"}
{"smiles": "Cc1c(NC(=O)CN(C)CC(=O)Nc2ccc(F)c(F)c2F)c(=O)n(-c2ccccc2)n1C", "activation (%Activity, negative = activation)": "-0.594% (inactive)"}
{"smiles": "CCCCOC(=O)Nc1sc2nc(C)cc(C)c2c1-n1cccc1", "activation (%Activity, negative = activation)": "-49% (inactive)"}
{"smiles": "O=C(NNC(=S)Nc1ccccc1)c1cccc(S(=O)(=O)N2CCOCC2)c1", "activation (%Activity, negative = activation)": "-70.7% (inactive)"}
{"smiles": "c1ccc2[nH]c(-c3nc4ccccc4[nH]3)nc2c1", "activation (%Activity, negative = activation)": "10.7% (inactive)"}
{"smiles": "O=C(NCCN1CCOCC1)[C@H](Cc1ccccc1)N1C(=O)c2ccccc2C1=O", "activation (%Activity, negative = activation)": "-5.42% (inactive)"}
{"smiles": "CCOc1ccc(NC(=O)CSc2nncn2C)cc1", "activation (%Activity, negative = activation)": "-83.5% (active)"}
{"smiles": "O=C(Nc1cccc(-c2cccc(Cl)c2)c1)C1CCN(C2CCC2)CC1", "activation (%Activity, negative = activation)": "-7.84% (inactive)"}
{"smiles": "Oc1cccc(/C=N/Nc2ccc(Cl)nn2)c1O", "activation (%Activity, negative = activation)": "1.16% (inactive)"}
{"smiles": "COc1c(O)cc2oc(-c3ccc(O)c(O)c3)cc(=O)c2c1O", "activation (%Activity, negative = activation)": "-36.9% (inactive)"}
